Records with an inconclusive call do not appear. Where a call stands in place of a potency, no number is given. Activity calls are given as the source filed them. Calls come from the whole dose curve; as a rule, active = well fitted inhibition curve with a large enough effect; inconclusive = small, poorly fitted or top-dose-only effect; inactive = flat fitted curve, though single readings scatter.
Experiment: BET inhibitor-based combinations targeting novel dependencies in MECOM-rearranged (r) AML: AML-194 cell line (AID 2202237; note: nearly all actives have a fitted effect of over 40% in size)
Conditions: AML-194 (MECOM-r AML) viability, CellTiter-Glo, 48 h; series mostly up to 46 µM
From the text: Ecotropic viral insertion site 1 (EVI1) is located on chromosome 3q26.2 as part of the MECOM (MDS and EVI1 complex) locus. Under normal hematopoiesis, EVI1 is a regulator of hematopoietic stem cell maintenance and self-renewal and EVI1 levels decrease as the cells differentiate. In approximately 5-10% of de novo acute myeloid leukemia (AML) EVI1 is aberrantly expressed, including Chromosomal inv(3)(q21;q26.2) or t(3;3)(q21;q26.2) alterations (MECOM-r) that account for about 50% of AML with EVI1 overexpression 31. AMLs with high levels of EVI1 have a poor prognosis and an overall survival time averaging between 10-14 months. EVI1 overexpression confers resistance in leukemia cells, highlighting the need to develop new targeted therapies for EVI1 overexpressing AMLs.
Here, we performed an unbiased chemical drug screening by evaluating the single agent activity of a collection of 2,480 oncology-focused, approved and investigational drugs (NCATS Mechanism Interrogation Plates, MIPE v5.0) against a panel of seven AML cell lines. These included four MECOM-r cell-lines (AML-191, AML-194, UCSD-AML1 and HNT-34) and three non-MECOM-r AMLs (MV4-11, OCI-AML3 and SET-2). Exploiting the mechanistic redundancy built in the library, we identified target-level sensitivities in MECOM-r AML cells and relative activity as compared to other AML subtypes.
A collection of 2480 mechanistically annotated dugs (MIPE v5.0) was used to screen four 3q26.2 rearranged AML cell lines and three non-3q26.2 rearranged AML cell lines. This library purposely exploits redundancy by including multiple inhibitors of key onco-targets, while simultaneously encompassing mechanistic diversity, targeting more than 800 distinct mechanisms of action. Briefly, cells were seeded in 5 uL of growth media using a Multidrop Combi dispenser into 1536 well white polystyrene tissue culture treated plates (Corning) at a density of 500cells/well. For each cell-line, for each of the 2480 drugs in MIPE v5.0 library, an 11-point dose curve was generated via a 1536 pin-tool. Plates were incubated for 48 hr at standard incubator conditions, covered by a stainless steel gasketed lid to prevent evaporation. Cell viability was determined by luminescence based, Cell Titer Glo assay (Promega). In detail, 3 uL of Cell Titer Glo were added to each well and plates were incubated at room temperature for 15 min with a stainless-steel lid in place. Luminescence readings were taken using a Viewlux (PerkinElmer) with a 2 s exposure time per plate. Compound dose-response curves were normalized to DMSO and empty well controls on each plate. Quantitative drug activity data from dose-response curves was determined utilizing area Under the Curve (AUC) and Z-transformed AUC (Z-AUC, a mean-centering transformation applied to each individual cell-line screened).
Potency is the fitted concentration of half-maximal effect.

| Structure (SMILES) | Potency |
| --- | --- |
| CS(=O)(=O)c1ccc(-c2nnc(/C=C/c3nnc(-c4ccc(C#N)cc4)o3)n2-c2ccccc2Cl)nc1 | inactive |
| CN1C(=O)C[C@H](C(=O)N[C@@H](Cc2cnc[nH]2)C(=O)N2CCC[C@@H]2C(N)=O)NC1=O | inactive |
| Cc1c(C(=O)Nc2ccc(N3C[C@@H](C)O[C@@H](C)C3)nc2)cccc1-c1ccc(OC(F)(F)F)cc1 | inactive |
| COc1nc(C)nc(Cl)c1NC1=NCCN1 | inactive |
| Cc1[nH]nc(C(F)(F)F)c1Cc1sc2c(c1C(=O)N1C[C@](C)(O)CO1)c(=O)n(C)c(=O)n2C(C)C | inactive |
| CCO[C@@H]1OC(=O)C[C@@H]1NC(=O)[C@@H]1CCCN1C(=O)[C@@H](NC(=O)c1ccc(N)c(Cl)c1)C(C)(C)C | inactive |
| CC1CCN(c2cc(N3CCN(C)CC3)ccc2NC(=O)c2cc(C#N)c[nH]2)CC1 | 23.5 µM (active) |
| CC(C)(C)C(=O)CN1C(=O)[C@H](NC(=O)Nc2cccc(C(=O)O)c2)CN(C2CCCCC2)c2ccccc21 | inactive |
| CC(C(=O)O)c1ccc2c(c1)CC(=O)c1ccccc1S2 (stereo not given) | inactive |
| NC(=O)c1ccc(I)c([N+](=O)[O-])c1 | inactive |
| CC(C)Nc1cc(C(F)(F)F)cc2nc(NC(=O)c3cccnc3)nn12 | inactive |
| C=C(C)[C@@H]1CC[C@]2(C(=O)O)CC[C@]3(C)[C@H](CC[C@@H]4[C@@]5(C)CC[C@H](O)C(C)(C)[C@@H]5CC[C@]43C)[C@@H]12 | inactive |
| CC(C)OC(=O)C(C(=O)OC(C)C)=C1SC=CS1 | inactive |
| CC(C)C[C@H](CC(=O)O)C(=O)N[C@@H](Cc1c[nH]c2ccccc12)C(=O)N[C@@H](C)c1ccccc1 | 18.6 µM (active) |
| C=CC(=O)Nc1cccc(Sc2nc(Nc3ccc(N4CCN(C)CC4)cc3)ncc2Cl)c1 | 10.5 µM (active) |
| N#C[C@@H]1C[C@@H]2C[C@@H]2N1C(=O)[C@@H](N)C12CC3CC(CC(O)(C3)C1)C2 | 14.8 µM (active) |
| Clc1ccc(C(Cn2ccnc2)OCc2c(Cl)cccc2Cl)c(Cl)c1 (stereo not given) | 18.6 µM (active) |
| CCCc1nn(C)c2c(=O)[nH]c(-c3cc(S(=O)(=O)N4CCN(C)CC4)ccc3OCC)nc12 | inactive |
| CC(C)c1noc(N2CCC(COc3ccc(-c4ccc(S(C)(=O)=O)cc4)nc3)CC2)n1 | inactive |
| CC1c2ccccc2CN1NC(=O)c1ccc(Cl)c(S(N)(=O)=O)c1 (stereo not given) | inactive |

| Structure (SMILES) | Potency |
| --- | --- |
| CC#C[C@]1(O)CC[C@H]2[C@@H]3CCC4=CC(=O)CCC4=C3[C@@H](c3ccc(N(C)C)cc3)C[C@@]21C | 18.6 µM (active) |
| CC1CCC(C(=O)N(c2cc(C#CC(C)(C)C)sc2C(=O)O)C2CCC(O)CC2)CC1 (stereo not given) | inactive |
| CCNC(=O)CCC/C=C\C[C@@H]1[C@@H](/C=C/C(O)CCc2ccccc2)[C@@H](O)C[C@@H]1O (stereo not given in full) | inactive |
| C[C@H]1CN(C[C@H](Cc2ccccc2)C(=O)NCC(=O)O)CC[C@@]1(C)c1cccc(O)c1 | inactive |
| N[C@@]1(C(=O)O)CS(=O)(=O)[C@H]2[C@H](C(=O)O)[C@H]21 | inactive |
| Cn1cc(-c2ccc3nnc(C(F)(F)c4ccc5ncccc5c4)n3n2)cn1 | inactive |
| CCN(CC)CCn1c(=O)c(Cc2ccc(OC)cc2)nc2ccccc21 | inactive |
| COc1cccc([C@@H](C)NCCCc2ccccc2Cl)c1 | 23.5 µM (active) |
| Cc1cc2c(C(C)C)c(O)c(O)c(C=O)c2c(O)c1-c1c(C)cc2c(C(C)C)c(O)c(O)c(C=O)c2c1O | 13.2 µM (active) |
| O=c1[nH]c(-c2ccc(C(F)(F)F)cc2)nc2c1CSCC2 | inactive |
| CCOC(=O)C1=C(N)Oc2ccc(Br)cc2C1C(C#N)C(=O)OCC (stereo not given) | inactive |
| CC[C@H](C=C[C@@H](C)[C@H]1CC[C@H]2[C@@H]3CC=C4C[C@@H](O)CC[C@]4(C)[C@@H]3CC[C@]12C)C(C)C | inactive |
| CC(=O)NC[C@H]1CN(c2ccc(N3CCOCC3)c(F)c2)C(=O)O1 | inactive |
| c1ccc2c(Oc3nc(Nc4ccc(N5CCOCC5)cc4)c4ncn(C5CCCCC5)c4n3)cccc2c1 | inactive |
| CNC(=O)c1cc(Oc2ccc3nc(N[C@@H]4CCCC[C@H]4O)sc3c2)ccn1 | inactive |
| CC1=C(C(=O)Nc2cc3cn[nH]c3cc2F)C(c2ccc(C(F)(F)F)cc2)CC(=O)N1 (stereo not given) | inactive |
| CN1CCN(c2ccc(OC(F)(F)F)c(Nc3ncc4c(n3)-c3c(c(C(N)=O)nn3CCO)CC4)c2)CC1 | 0.332 µM (active) |
| COc1ccccc1N1CCN(CC(O)COc2cccc3ccccc23)CC1 (stereo not given) | inactive |
| CC[C@@H]1C(=O)N(C)c2cnc(Nc3ccc(C(=O)NC4CCN(C)CC4)cc3OC)nc2N1C1CCCC1 | 0.332 µM (active) |
| C[C@H](NC(=O)Cc1cc(F)cc(F)c1)C(=O)N[C@@H]1C(=O)N(C)c2ccccc2-c2ccccc21 | inactive |
